Compounds without any hit were thinned out: in the full panel of roughly 83,000, 20% have a hit.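 Testing used 96-well plates and a 48-hour single-concentration exposure. Example: -40 means 40% of the starting cells died.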 Unmarked numbers belong to inactive results. Activity calls are given as the source filed them. How the source made its calls: active means growth percent below 10; inactive means the rest.
Key:
Assay in all cases: NCI-60 one-dose screen, 48 h (100 = growth as untreated, 0 = no growth, -100 = all killed)
Conditions in all cases: 10 µM unless noted
NCI-H23 lung = tested on: NCI-H23 lung
NCI-H322M lung = tested on: NCI-H322M lung
HOP-62 NSCLC = tested on: HOP-62 NSCLC
NCI-H460 lung = tested on: NCI-H460 lung
HOP-92 NSCLC = tested on: HOP-92 NSCLC
NCI-H522 lung = tested on: NCI-H522 lung
A549/ATCC NSCLC = tested on: A549/ATCC NSCLC
786-0 renal = tested on: 786-0 renal
COLO 205 colon = tested on: COLO 205 colon
DU-145 prostate = tested on: DU-145 prostate
K-562 leukemia = tested on: K-562 leukemia
MALME-3M melanoma = tested on: MALME-3M melanoma
MDA-MB-231 breast = tested on: MDA-MB-231 breast
RXF 393 renal = tested on: RXF 393 renal
SF-268 CNS = tested on: SF-268 CNS
SF-295 CNS = tested on: SF-295 CNS
SF-539 CNS = tested on: SF-539 CNS
UACC-257 melanoma = tested on: UACC-257 melanoma
M14 melanoma = tested on: M14 melanoma
HCT-15 colon = tested on: HCT-15 colon

Compound	growth (NCI-H23 lung)	growth (NCI-H322M lung)	growth (HOP-62 NSCLC)	growth (NCI-H460 lung)	growth (HOP-92 NSCLC)	growth (NCI-H522 lung)	growth (A549/ATCC NSCLC)	growth (786-0 renal)	growth (COLO 205 colon)	growth (DU-145 prostate)	growth (K-562 leukemia)	growth (MALME-3M melanoma)	growth (MDA-MB-231 breast)	growth (RXF 393 renal)	growth (SF-268 CNS)	growth (SF-295 CNS)	growth (SF-539 CNS)	growth (UACC-257 melanoma)	growth (M14 melanoma)	growth (HCT-15 colon)
COc1cc(C2C3=C(COC3=O)N(CCO)c3cc4c(cc32)OCCO4)cc(OC)c1O (stereo not given)	35.8%	51.6%	32.9%	-3.84% (active)	85.3%	-23.4% (active)	52.8%	19.8%	18.2%	-8.77% (active)	12.5%	64.7%	27.7%	-45.7% (active)	46%	2.74% (active)	-31.2% (active)	46.2%	-22.4% (active)	49.4%
COc1cccc(-c2nn(C)c3sc(C(=O)NCCN4CCN(c5ccccc5F)CC4)cc23)c1	91.2%	87.3%	81.4%	57.6%	14.9%	60.9%	74.7%	57.6%	-78.4% (active)	89.4%	-35.5% (active)	-87% (active)	30.8%	41.3%	76.9%	-55.6% (active)	56.4%	-67.3% (active)	-90.1% (active)	29.3%
CCOC(=O)c1sc(-c2ccc(OS(=O)(=O)c3cccs3)c(C=O)c2)nc1C	11.4%	47.3%	22.5%	3.56% (active)	11.9%	-2.27% (active)	32.5%	5.71% (active)	79.6%	8.94% (active)	4.3% (active)	-5.26% (active)	-16.8% (active)	19%	9.2% (active)	-8.21% (active)	-26.2% (active)	32.1%	-17.6% (active)	1.42% (active)
CCOC(=O)c1ccc(N=Cc2sc(=O)[nH]c2O)cc1	98%	101%	95.4%	101%	90.1%	93.7%	96.6%	98.4%	104%	103%	103%	91.2%	95.5%	102%	88.3%	94.1%	94%	96.9%	97.9%	99.1%
CCC1=C[C@@H]2CN(C1)Cc1c([nH]c3ccccc13)[C@@](C(=O)OC)(c1cc3c(cc1OC)N(C)[C@H]1[C@@](O)(C(=O)OC)[C@H](OC(C)=O)[C@]4(CC)[C@@H]5C[C@@H]5CN5CC[C@]31[C@@H]54)C2	5.89% (active)	49.3%	17.4%	0.48% (active)	21.2%	-14.5% (active)	13.9%	11.2%	-86% (active)	-17.9% (active)	-10% (active)	-63.9% (active)	-45.4% (active)	29.5%	8.9% (active)	20.1%	-17.5% (active)	32.8%	-22.3% (active)	13.4%
CC[C@H](C)[C@@H](C(=O)OC)n1cc(CNC(=O)[C@@H](Cc2ccccc2)NC(=O)OCc2ccccc2)nn1	104%	95.5%	103%	104%	96.4%	87.4%	87.2%	106%	122%	104%	95.9%	100%	101%	104%	93.8%	99.4%	104%	95.8%	109%	97.5%
Nc1ccc(-c2ccc(-c3ccccc3N)c3[nH]c4ccccc4c23)cc1	28.4%	41.4%	42.1%	16.1%	36.9%	46.4%	30.4%	46%	13.2%	10.2%	13.4%	36.8%	36.2%	24.5%	39.5%	22.2%	28%	33.2%	6.58% (active)	19.5%
COc1cc(C(C)n2cc(-c3ccccc3)nn2)ccc1OC1CCCCC1 (stereo not given)	47.7%	78.1%	69.4%	70.5%	69.9%	50.3%	61.6%	78.1%	97.9%	84.3%	25.9%	87.7%	77.9%	98%	78.2%	41.2%	65%	52.1%	79.1%	61.2%
O=C1NC(=O)C(=Cc2cn(Cc3cn(Cc4ccc(Cl)cc4Cl)nn3)c3ccccc23)C(=O)N1	81.4%	92.4%	94.3%	51.7%	92.6%	77.7%	101%	106%	122%	98.9%	75.5%	91.5%	81.9%	85.2%	84.8%	89.6%	93%	95.8%	96.8%	90.4%
O=c1oc2ccc(I)cc2c(=O)n1-c1ccc(I)cc1F	4.94% (active)	7.17% (active)	-8.24% (active)	0.977% (active)	-10.4% (active)	-16.1% (active)	6.24% (active)	2.44% (active)	44.5%	15.8%	5.58% (active)	-27.7% (active)	-9.68% (active)	-3.51% (active)	8.4% (active)	-56.6% (active)	2.15% (active)	-20.3% (active)	-2.96% (active)	2% (active)
CCC1=C[C@]2(C3CC(=O)N(c4ccccc4)C3=O)CC(C(C)(C)C)C[C@@H]2[C@@H]2C(=O)N(c3ccccc3)C(=O)[C@H]12 (stereo not given in full)	95.2%	69.3%	82.1%	93.3%	84.5%	57.3%	68.7%	83.8%	93.3%	92%	83.7%	91.5%	81.4%	87.3%	78.5%	93.6%	95.3%	57.1%	83.7%	87.7%
COc1ccc(S(=O)(=O)N(Cc2ccc3c(n2)C=CC(C)(C)O3)C2CCC2)cc1OC	-14.5% (active)	-20.1% (active)	1.37% (active)	1.79% (active)	-19.6% (active)	-27.7% (active)	-2.9% (active)	-26.5% (active)	0.159% (active)	-8.1% (active)	7.07% (active)	-36.9% (active)	3.21% (active)	-20.2% (active)	-9.29% (active)	-43.3% (active)	0.455% (active)	-13.9% (active)	-59.1% (active)	13.5%
CCn1c(SCC(=O)Nc2cc(C(F)(F)F)ccc2Cl)nc2ccccc2c1=O	70.9%	78.8%	64.2%	28.6%	9.17% (active)	50.7%	50.5%	56.4%	52.6%	38.2%	-46.2% (active)	-15.6% (active)	-25.6% (active)	44.4%	32.6%	67.3%	69.1%	-32% (active)	-67% (active)	36.7%
O=c1oc2ccc(Cl)cc2c(=O)n1-c1ccc(I)cc1F	2.29% (active)	6.37% (active)	0.787% (active)	2.33% (active)	-16.5% (active)	-15.5% (active)	7.89% (active)	2.82% (active)	53%	15.6%	7.73% (active)	-29.2% (active)	-20.5% (active)	-5.52% (active)	8.08% (active)	-57.8% (active)	2.55% (active)	-16.9% (active)	2.42% (active)	3.56% (active)
CCN(CCO)CCNc1ccc(C)c2sc3cc(Cl)ccc3c(=O)c12	59.6%	47%	38.5%	-75.9% (active)	4.54% (active)	50.2%	24.6%	-60.1% (active)	-80.9% (active)	16.9%	-43.6% (active)	-27.8% (active)	-42.8% (active)	5.22% (active)	44.6%	12.5%	73.1%	-49.8% (active)	-74.2% (active)	-44.9% (active)
O=C(Nc1ccc(Br)cc1F)c1cc(F)ccc1O	3.95% (active)	10.4%	2.13% (active)	3.38% (active)	-11.3% (active)	-1.14% (active)	9.75% (active)	-4.66% (active)	16.2%	15.4%	8.73% (active)	-21% (active)	-25.5% (active)	4.59% (active)	12.6%	-58.3% (active)	4.66% (active)	-11.2% (active)	-11.3% (active)	2.25% (active)

— PubChem BioAssay (NCI)
